Reference: PubChem BioAssay (NCATS)
Results filed as inconclusive are left out. Activity calls are given as the source filed them. The call rests on the fitted dose curve; in most records, active means well fitted curve in the direction sought with a large enough effect; inconclusive means small, poorly fitted or top-dose-only effect, or another doubt; inactive means no such curve, though single readings can be large; an effect the other way counts as inactive or inconclusive.

Assay: Quantitative High-Throughput drug screen in 47 multiple myeloma cell lines against the NCATS MIPE library collection: Karpas417_ECACC cell viability assay (AID 1918961)
Details: Karpas417 myeloma viability, CellTiter-Glo ATP luminescence, 48 h; viability (% of DMSO): at 45.8 µM (top of the series)
Method in brief: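 We plated 500 myeloma cells per well, pinned in MIPE 4.0 compounds, and incubated for 48 hours at 37C. ATP was then quantified with CellTiter-Glo, with DMSO and media-only wells defining 100% and 0%.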
Potency means the concentration at half of the fitted maximal effect.

Row | Structure (SMILES) | Potency
1 | C[C@@H](NC(=O)c1ncnc(N)c1Cl)c1ncc(C(=O)Nc2cc(C(F)(F)F)c(Cl)cn2)s1 | 2.96 µM (active)
2 | Cc1cn([C@@H]2C[C@@H](O)[C@H](CO)O2)c(=O)[nH]c1=O | inactive
3 | Cc1cccc(-c2[nH]c(C(C)(C)C)nc2-c2ccc3c(c2)OCO3)n1 | 1.66 µM (active)
4 | COC(=O)N1CCN(Cc2cccc(NC(=O)Nc3ccc(C)nc3)c2F)CC1 | 0.0047 µM (active)
5 | CNC(=O)c1cc(Oc2ccc(NC(=O)Nc3ccc(Cl)c(C(F)(F)F)c3)c(F)c2)ccn1 | 4.69 µM (active)
6 | CN1CC(=O)N2C(Cc3c([nH]c4ccccc34)[C@H]2c2ccc3c(c2)OCO3)C1=O (stereo partly drawn) | inactive
7 | C[C@@]1(c2cc(-c3cncnc3)c(F)cc2F)CCSC(N)=N1 | 0.0833 µM (active)

Assay: Quantitative High-Throughput drug screen in 47 multiple myeloma cell lines against the NCATS MIPE library collection: KHM11_PLB cell viability assay (AID 1918962); further: nearly all actives have a fitted effect of over 35% in size
Details: KHM11 myeloma cell viability, CellTiter-Glo ATP luminescence, 48 h; series mostly up to 45.8 µM
Method in brief: (§1)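 Primary qHTS used for cherry-picking: cells at 500/well, library compounds for 48 h (37C, 5% CO2), luminescent ATP assay.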

Row | Structure (SMILES) | Potency
8 | CCc1cccc(CC)c1NC(=O)N1Cc2[nH]nc(NC(=O)c3ccc(N4CCN(C)CC4)cc3)c2C1 | 16.6 µM (active)
9 | CCNC(=O)c1noc(-c2cc(C(C)C)c(O)cc2O)c1-c1ccc(CN2CCOCC2)cc1 | 0.0833 µM (active)
10 | Cc1cc(C(C)Nc2ccccc2)c2nc(N3CCOCC3)cc(=O)n2c1 (stereo not drawn) | 1.48 µM (active)
11 | C[C@@H](NC(=O)c1ncnc(N)c1Cl)c1ncc(C(=O)Nc2cc(C(F)(F)F)c(Cl)cn2)s1 | 5.26 µM (active)
12 | NC1(C(=O)N[C@@H](CCO)c2ccc(Cl)cc2)CCN(c2ncnc3[nH]ccc23)CC1 | 1.87 µM (active)
13 | CC(=O)OCC(=O)[C@@]12OC(C)(C)O[C@H]1C[C@H]1[C@@H]3C[C@H](F)C4=CC(=O)C=C[C@]4(C)[C@@]3(F)[C@@H](O)C[C@@]12C | inactive
14 | CCOC(=O)[C@H](CCc1ccccc1)N[C@@H](C)C(=O)N1CCCC1C(=O)O (stereo partly drawn) | inactive
15 | CCCCC(F)(F)[C@@]1(O)CC[C@H]2[C@H](CC(=O)[C@@H]2CCCCCCC(=O)O)O1 | inactive
16 | CCN(CC)CCCCNc1nc2cc(Cl)c(Cl)cc2nc1-c1ccc(-c2cccs2)s1 | 10.5 µM (active)
17 | COc1cc(CNC(=O)CCCCC=CC(C)C)ccc1O | inactive
18 | Cc1cn([C@@H]2C[C@@H](O)[C@H](CO)O2)c(=O)[nH]c1=O | inactive
19 | Cc1cccc(-c2[nH]c(C(C)(C)C)nc2-c2ccc3c(c2)OCO3)n1 | 1.18 µM (active)
20 | C[C@@H](O)[C@H]1C(=O)N2C(C(=O)OCOC(=O)C(C)(C)C)=C(SC3CN(C4=NCCS4)C3)[C@H](C)[C@H]12 | inactive
21 | N#CC(c1ccnc(NCCc2cccnc2)n1)c1nc2ccccc2s1 (stereo not drawn) | 11.8 µM (active)
22 | COC(=O)N1CCN(Cc2cccc(NC(=O)Nc3ccc(C)nc3)c2F)CC1 | inactive
23 | CNC(=O)c1cc(Oc2ccc(NC(=O)Nc3ccc(Cl)c(C(F)(F)F)c3)c(F)c2)ccn1 | 0.059 µM (active)
24 | CC[C@H](C)C(=O)O[C@H]1C[C@H](O)C=C2C=C[C@H](C)[C@H](CC[C@@H](O)C[C@@H](O)CC(=O)O)[C@H]21 | inactive
25 | CN1CC(=O)N2C(Cc3c([nH]c4ccccc34)[C@H]2c2ccc3c(c2)OCO3)C1=O (stereo partly drawn) | inactive
26 | COc1cc2ncn(-c3cc(OCc4ccccc4S(C)(=O)=O)c(C#N)s3)c2cc1OC | inactive

Assay: Quantitative High-Throughput drug screen in 47 multiple myeloma cell lines against the NCATS MIPE library collection: JIM3_ECACC cell viability assay (AID 1918963; further: nearly all actives have a fitted effect of over 35% in size)
Details: JIM3 myeloma viability, CellTiter-Glo ATP, 48 h; series mostly up to 45.8 µM
Method in brief: as §1

Row | Structure (SMILES) | Potency
27 | CCc1cccc(CC)c1NC(=O)N1Cc2[nH]nc(NC(=O)c3ccc(N4CCN(C)CC4)cc3)c2C1 | 4.69 µM (active)
28 | CCNC(=O)c1noc(-c2cc(C(C)C)c(O)cc2O)c1-c1ccc(CN2CCOCC2)cc1 | 0.0743 µM (active)
29 | Cc1cc(C(C)Nc2ccccc2)c2nc(N3CCOCC3)cc(=O)n2c1 (stereo not drawn) | 14.8 µM (active)
30 | C[C@@H](NC(=O)c1ncnc(N)c1Cl)c1ncc(C(=O)Nc2cc(C(F)(F)F)c(Cl)cn2)s1 | 13.2 µM (active)
31 | NC1(C(=O)N[C@@H](CCO)c2ccc(Cl)cc2)CCN(c2ncnc3[nH]ccc23)CC1 | 1.05 µM (active)
32 | CC(C)=CCCC(C)=CCCC(C)=CCCC(C)=CCCC(C)=CCCC(C)=CCCC(C)=CCCC(C)=CCCC(C)=CCO | inactive
33 | CC(=O)OCC(=O)[C@@]12OC(C)(C)O[C@H]1C[C@H]1[C@@H]3C[C@H](F)C4=CC(=O)C=C[C@]4(C)[C@@]3(F)[C@@H](O)C[C@@]12C | inactive
34 | CCCCCOC(=O)Nc1nc(=O)n([C@@H]2O[C@H](C)[C@@H](O)C2O)cc1F (stereo partly drawn) | inactive
35 | Nc1[nH]nc2nnc(-c3c(-c4ccccc4)nn4ccccc34)cc12 | 9.35 µM (active)
36 | CCCCC(F)(F)[C@@]1(O)CC[C@H]2[C@H](CC(=O)[C@@H]2CCCCCCC(=O)O)O1 | inactive
37 | O=C(Nc1cccc(C(F)(F)F)c1)Nc1cc(S(=O)(=O)NC2CC2)ccc1-c1ccsc1 | 23.5 µM (active)
38 | CC1(C)CC(=O)c2c(C(F)(F)F)nn(-c3ccc(C(N)=O)c(NC4CCC(O)CC4)c3)c2C1 (stereo not drawn) | 0.105 µM (active)
39 | CCN(CC)CCCCNc1nc2cc(Cl)c(Cl)cc2nc1-c1ccc(-c2cccs2)s1 | 8.33 µM (active)
40 | COc1cc(CNC(=O)CCCCC=CC(C)C)ccc1O | inactive
41 | Cc1cccc2c1CC[C@H](CN1CCC(c3c(Cl)cccc3Cl)CC1)C[C@@H]2O | 14.8 µM (active)
42 | CC1CCN(c2cc(N3CCN(C)CC3)ccc2NC(=O)c2cc(C#N)c[nH]2)CC1 | inactive
43 | Cc1cn([C@@H]2C[C@@H](O)[C@H](CO)O2)c(=O)[nH]c1=O | inactive
44 | Cc1cccc(-c2[nH]c(C(C)(C)C)nc2-c2ccc3c(c2)OCO3)n1 | 0.833 µM (active)
45 | C[C@@H](O)[C@H]1C(=O)N2C(C(=O)OCOC(=O)C(C)(C)C)=C(SC3CN(C4=NCCS4)C3)[C@H](C)[C@H]12 | inactive
46 | N#CC(c1ccnc(NCCc2cccnc2)n1)c1nc2ccccc2s1 (stereo not drawn) | 16.6 µM (active)
47 | CC1(C)OC2CC3C4CC(F)C5=CC(=O)C=CC5(C)C4C(O)CC3(C)[C@]2(C(=O)CO)O1 (stereo partly drawn) | inactive
48 | CCN1C[C@H](C)n2c(c(O)c3c(=O)n(Cc4ccc(F)c(Cl)c4)nc(C(=O)NC)c32)C1=O | inactive
49 | CNC(=O)c1cc(Oc2ccc(NC(=O)Nc3ccc(Cl)c(C(F)(F)F)c3)c(F)c2)ccn1 | 3.32 µM (active)
50 | CC[C@H](C)C(=O)O[C@H]1C[C@H](O)C=C2C=C[C@H](C)[C@H](CC[C@@H](O)C[C@@H](O)CC(=O)O)[C@H]21 | inactive
51 | CN1CC(=O)N2C(Cc3c([nH]c4ccccc34)[C@H]2c2ccc3c(c2)OCO3)C1=O (stereo partly drawn) | inactive
52 | C[C@@]1(c2cc(-c3cncnc3)c(F)cc2F)CCSC(N)=N1 | 23.5 µM (active)
53 | COc1cc2ncn(-c3cc(OCc4ccccc4S(C)(=O)=O)c(C#N)s3)c2cc1OC | inactive
